Each structure is given as a SMILES string. Hit rate of the full screen: of about 360,000 compounds, about 950 (0.26%) were called active. For the sample, actives were picked, then their nearest neighbours and some compounds at random. Values without a mark were called inactive. Cut-off read from the data, not from the text of the source: active = inhibition above about 11%; inactive = the rest.

A short description of the assay: growth loss of phage-infected E. coli, primary screen, RecBCD inhibitor project, absorbance, with phage, HTS (AID 651602). To be noted: at 11.9 µM, active compounds read high.
Usually inhibition stands for how much of the control response was suppressed. With `O=[N+]([O-])c1cnc2ccc3ccccc3c2c1`, the inhibition was 18.9% (active).
With `Cc1cccc(-n2c(C)nc3cc(C(=O)N4CCC5(CC4)OCCO5)ccc32)c1` the figure was 4.97%.
Consider `C/C(=N/O)c1ccc2ccc3ccccc3c2c1`, for which the inhibition is 1.01%.
Turning to `N#CC1=C(N)Oc2c(c(=O)oc3ccccc23)C1c1ccccc1OC(=O)c1cccs1` (stereo not given), the inhibition is 5.44%.
With `Cc1ccc(-n2c(-c3ccc([N+](=O)[O-])cc3)nc3ccccc3c2=O)cc1` the figure was 0.89%.
With `COC(=O)C1=C(c2ccc(OCc3ccccc3)cc2)C[C@@H]2CC[C@H]1N2C(=O)NCc1cccc(F)c1` the figure was 4.61%.
The value for `CCC1(C)CC(CCNCc2ccc(N(C)C)cc2)(c2ccc(F)cc2)CCO1` (stereo not given) was 4.38%; that for `CCc1nnc(NS(=O)(=O)c2ccc(N=Cc3c(O)n(-c4ccccc4)c(=O)[nH]c3=O)cc2)s1` was 11.9% (active).
On to `O=c1[nH]c(=O)n(-c2ccccc2)c(O)c1C=NC12CN3CN(CN(C3)C1)C2`, for which the inhibition is 1.36%.
Consider `COc1ccc(N=Cc2c(O)n(C)c(=O)[nH]c2=O)cc1`, for which the inhibition is 0.79%.

For the origin of these results see PubChem BioAssay AID651602 (The Scripps Research Institute Molecular Screening Center, 2012).
